Assay results taken from PubChem BioAssay (Tox21).
Values joined by “and” are separate entries in the source; they are usually repeats but may differ in a detail not shown here. Equal values may be shown once. Records with an inconclusive call do not appear. Active and inactive are the calls of the source. Calls come from the whole dose curve; as a rule, active = well fitted curve in the direction sought with a large enough effect in the repeat runs; inconclusive = weak or mixed curves; inactive = no such curve, though single readings can be large; an effect the other way counts as inactive or inconclusive.

How the values were obtained:
[1] = A CellTox Green Cytotoxicity Assay to monitor cytotoxicity in HEK293 cells - 40 hour (AID 1224871); note: nearly all actives have a fitted effect of over 45% in size; note: potency is the fitted concentration of half-maximal effect
Method in brief: (§1)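 Dead-cell fluorescence measured kinetically: asymmetric cyanine dye, HEK293, 600 cells/well, 5 h settle, 23 nL cpd/DMSO, 37 C, reads 0–40 h every 8 h.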

[2] = qHTS RealTime-Glo MT Cell Viability Assay in HEK293 cells - 16 hour (AID 1224872); note: nearly all actives have a fitted effect of over 50% in size; note: potency is the fitted concentration of half-maximal effect
Method in brief: (§2)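 Quantitative high-throughput screen of the Tox21 10K library in HEK293: cells and RealTime-Glo reagents plated together, compound added at 5 h, luminescence monitored through 40 h at 37 C.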

[3] = qHTS RealTime-Glo MT Cell Viability Assay in HepG2 cells - 8 hour (AID 1224873); note: nearly all actives have a fitted effect of over 55% in size; note: potency is the fitted concentration of half-maximal effect
Method in brief: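 HepG2 cells (600/well) mixed with RealTime-Glo MT reagent, settled 5 h at 37 C/5% CO2 before compound addition. Nonlytic NanoLuc luminescence from viable-cell prosubstrate reduction read repeatedly during 40 h treatment at 37 C.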

[4] = qHTS RealTime-Glo MT Cell Viability Assay in HEK293 cells - 40 hour (AID 1224874); conditions: RealTime-Glo luminescence; max response: hits give low values; note: nearly all actives have a fitted effect of over 50% in size; note: potency is the fitted concentration of half-maximal effect
Method in brief: (§3)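 600 HEK293 cells per well, dispensed already mixed with RealTime-Glo MT reagents. Compound dosing came 5 h later. The same wells were read for luminescence at 0, 8, 16, 24, 32 and 40 h of exposure at 37 C.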

[5] = A CellTox Green Cytotoxicity Assay to monitor cytotoxicity in HEK293 cells - 24 hour (AID 1224875); note: nearly all actives have a fitted effect of over 45% in size; note: potency is the fitted concentration of half-maximal effect
Method in brief: as §1

[6] = A CellTox Green Cytotoxicity Assay to monitor cytotoxicity in HepG2 cells - 16 hour (AID 1224876); note: nearly all actives have a fitted effect of over 45% in size; note: potency is the fitted concentration of half-maximal effect
Method in brief: (§4)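 First, HepG2 cells (600/well) mixed with reagent were plated; second, after 5 h at 37 C they received compounds via pintool; third, fluorescence was measured at 0 h through 40 h at 8 h intervals.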

[7] = qHTS RealTime-Glo MT Cell Viability Assay in HepG2 cells - 32 hour (AID 1224877); note: nearly all actives have a fitted effect of over 55% in size; note: potency is the fitted concentration of half-maximal effect
Method in brief: (§5)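 Compound treatment began 5 h after plating HepG2 cells (600/well) with NanoLuc luciferase and prosubstrate. Plates stayed at 37 C for 40 h; luminescence was captured at six time points, 0 h through 40 h.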

[8] = A CellTox Green Cytotoxicity Assay to monitor cytotoxicity in HepG2 cells - 24 hour (AID 1224878); note: nearly all actives have a fitted effect of over 45% in size; note: potency is the fitted concentration of half-maximal effect
Method in brief: as §4

[9] = A CellTox Green Cytotoxicity Assay to monitor cytotoxicity in HepG2 cells - 40 hour (AID 1224879); note: nearly all actives have a fitted effect of over 40% in size; note: potency is the fitted concentration of half-maximal effect
Method in brief: as §4

[10] = qHTS RealTime-Glo MT Cell Viability Assay in HEK293 cells - 0 hour (AID 1224880)
Method in brief: as §3

[11] = A CellTox Green Cytotoxicity Assay to monitor cytotoxicity in HEK293 cells - 32 hour (AID 1224881); note: nearly all actives have a fitted effect of over 40% in size; note: potency is the fitted concentration of half-maximal effect
Method in brief: as §1

[12] = A CellTox Green Cytotoxicity Assay to monitor cytotoxicity in HepG2 cells - 0 hour (AID 1224882); note: nearly all actives have a fitted effect of over 35% in size
Method in brief: as §4

[13] = A CellTox Green Cytotoxicity Assay to monitor cytotoxicity in HepG2 cells - 32 hour (AID 1224883); note: nearly all actives have a fitted effect of over 50% in size; note: potency is the fitted concentration of half-maximal effect
Method in brief: as §4

[14] = A CellTox Green Cytotoxicity Assay to monitor cytotoxicity in HEK293 cells - 8 hour (AID 1224884); note: nearly all actives have a fitted effect of over 35% in size; note: potency is the fitted concentration of half-maximal effect
Method in brief: as §1

[15] = qHTS RealTime-Glo MT Cell Viability Assay in HEK293 cells - 24 hour (AID 1224886); note: nearly all actives have a fitted effect of over 50% in size; note: potency is the fitted concentration of half-maximal effect
Method in brief: as §2

[16] = qHTS RealTime-Glo MT Cell Viability Assay in HEK293 cells - 8 hour (AID 1224887); note: nearly all actives have a fitted effect of over 50% in size; note: potency is the fitted concentration of half-maximal effect
Method in brief: as §3

[17] = A CellTox Green Cytotoxicity Assay to monitor cytotoxicity in HEK293 cells - 16 hour (AID 1224888); note: nearly all actives have a fitted effect of over 35% in size; note: potency is the fitted concentration of half-maximal effect
Method in brief: as §1

[18] = qHTS RealTime-Glo MT Cell Viability Assay in HepG2 cells - 0 hour (AID 1224889); note: nearly all actives have a fitted effect of over 50% in size
Method in brief: as §5

[19] = A CellTox Green Cytotoxicity Assay to monitor cytotoxicity in HepG2 cells - 8 hour (AID 1224890); note: nearly all actives have a fitted effect of over 45% in size; note: potency is the fitted concentration of half-maximal effect
Method in brief: as §4

[20] = qHTS RealTime-Glo MT Cell Viability Assay in HepG2 cells - 16 hour (AID 1224885); note: nearly all actives have a fitted effect of over 50% in size; note: potency is the fitted concentration of half-maximal effect
Method in brief: as §5
% is set by controls: 0 for no effect and ±100 for the full control effect.

CC(=O)CC(C)=O
inactive: Potency [1] | Potency [2] | Potency [3] | max response [4] -5.33% | Potency [5] | Potency [6] | Potency [7] | Potency [8] | Potency [9] | Potency [10] | Potency [11] | Potency [12] | Potency [13] | Potency [14] | Potency [15] | Potency [16] | Potency [17] | Potency [18] | Potency [19]

CCC(CO)(CO)COCC(CC)(CO)CO
inactive: Potency [1] | Potency [2] | Potency [3] | max response [4] -1.05% | Potency [5] | Potency [6] | Potency [7] | Potency [8] | Potency [9] | Potency [10] | Potency [11] | Potency [12] | Potency [13] | Potency [14] | Potency [20] | Potency [15] | Potency [16] | Potency [17] | Potency [18] | Potency [19]

COc1ccc(Cc2cnc(N)nc2N)cc1OC
inactive: Potency [1] | Potency [2] | Potency [3] | max response [4] 0.446% | Potency [5] | Potency [6] | Potency [7] | Potency [8] | Potency [9] | Potency [10] | Potency [11] | Potency [12] | Potency [13] | Potency [14] | Potency [15] | Potency [16] | Potency [17] | Potency [18] | Potency [19]

C=CS(=O)(=O)O
inactive: Potency [1] | Potency [2] | Potency [3] | max response [4] 2.23% | Potency [5] | Potency [6] | Potency [7] | Potency [8] | Potency [9] | Potency [10] | Potency [11] | Potency [12] | Potency [13] | Potency [14] | Potency [20] | Potency [15] | Potency [16] | Potency [17] | Potency [18] | Potency [19]

CCC[C@H](N[C@@H](C)C(=O)N1[C@H](C(=O)O)C[C@@H]2CCCC[C@@H]21)C(=O)OCC
inactive: Potency [1] | Potency [2] | Potency [3] | max response [4] 4.1% and 12.6% | Potency [5] | Potency [6] | Potency [7] | Potency [8] | Potency [9] | Potency [10] | Potency [11] | Potency [12] | Potency [13] | Potency [14] | Potency [20] | Potency [15] | Potency [16] | Potency [17] | Potency [18] | Potency [19]

OCC(CO)N[C@H]1C[C@](O)(CO)[C@@H](O)[C@H](O)[C@H]1O
inactive: Potency [1] | Potency [2] | Potency [3] | max response [4] 11.4% | Potency [5] | Potency [6] | Potency [7] | Potency [8] | Potency [9] | Potency [10] | Potency [11] | Potency [12] | Potency [13] | Potency [14] | Potency [15] | Potency [16] | Potency [17] | Potency [18] | Potency [19]

O=C(O)c1cn(-c2ccc(F)cc2)c2cc(N3CCNCC3)c(F)cc2c1=O
inactive: Potency [1] | Potency [2] | Potency [3] | max response [4] 4.85% and 19.5% | Potency [5] | Potency [6] | Potency [7] | Potency [8] | Potency [9] | Potency [10] | Potency [11] | Potency [12] | Potency [13] | Potency [14] | Potency [20] | Potency [15] | Potency [16] | Potency [17] | Potency [18] | Potency [19]

CC(C)CCOC(=O)c1ccc(N(C)C)cc1
inactive: Potency [1] | Potency [2] | Potency [3] | max response [4] 3.04% | Potency [5] | Potency [6] | Potency [7] | Potency [8] | Potency [10] | Potency [12] | Potency [13] | Potency [14] | Potency [15] | Potency [16] | Potency [17] | Potency [19]
active: Potency [9] 1.9 µM

CC1=CC(=O)c2ccccc2C1=O
inactive: Potency [12] | Potency [18]
active: Potency [1] 21.9 µM and 23.9 µM | Potency [2] 13.8 µM and 23.9 µM | Potency [3] 38.9 µM | Potency [4] 15.5 µM | Potency [5] 24.5 µM and 26.8 µM | Potency [6] 49 µM and 26.8 µM | Potency [7] 49 µM | Potency [8] 43.6 µM and 26.8 µM | Potency [9] 43.6 µM and 26.8 µM | Potency [11] 19.5 µM and 26.8 µM | Potency [13] 43.6 µM and 26.8 µM | Potency [14] 21.9 µM and 23.9 µM | Potency [20] 43.6 µM | Potency [15] 15.5 µM | Potency [16] 7.76 µM and 16.9 µM | Potency [17] 21.9 µM and 26.8 µM | Potency [19] 54.9 µM and 23.9 µM

C/C=C/c1ccc(OCC)c(O)c1
inactive: Potency [1] | Potency [2] | Potency [3] | max response [4] -14.3% and 2.47% | Potency [5] | Potency [6] | Potency [7] | Potency [8] | Potency [9] | Potency [10] | Potency [11] | Potency [12] | Potency [13] | Potency [14] | Potency [15] | Potency [16] | Potency [17] | Potency [19]

CCn1c2ccccc2c2cc(N)ccc21
inactive: Potency [1] | Potency [2] | Potency [3] | max response [4] -18.5% and -3.18% and -13.8% | Potency [5] | Potency [6] | Potency [7] | Potency [9] | Potency [10] | Potency [11] | Potency [12] | Potency [13] | Potency [14] | Potency [15] | Potency [16] | Potency [17] | Potency [18] | Potency [19]
